NCOA1 inh: inhibits human SRC1 coactivator. Q15788. HEK293 GAL4-SRC1 luciferase reporter, luminescence. inhibition, % at 3.6 µM. actives 0.12% (n = 360,000). AID 588354;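 active = inhibition above the campaign mean plus 3 SD, with each screening campaign given its own cutoff, cut at about 60% in these data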;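 note: 0% = DMSO treated cells and 100% = gossypol at 36 µM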
SRC2 inh: inhibits human steroid receptor coactivator 2 | AID 651957 | inhibition, % at 9 µM | actives 0.17% (n = 370,000) | Q15596 | HEK293 GAL4-SRC2 luciferase reporter, luminescence;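 active = inhibition above the mean inhibition of all tested compounds plus 3 SD, set per campaign, cut at about 52% in these data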;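 note: 0% = DMSO treated cells and 100% = cells given Gossypol at 36 µM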
LRH-1 inv ag: NR5A2 inverse agonism in reporter assay; O00482; HEK293T StAR-luciferase reporter, LRH-1 transfected, 24 h; inhibition, % at 3.6 µM; actives 0.13% (n = 360,000); AID 602396;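 active = inhibition above the mean inhibition of all tested compounds plus 3 SD, cut at about 73% in these data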;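 note: 0% = DMSO wells and 100% = reporter-only cells lacking LRH-1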
COUP-TFII inh: NR2F2 (human) inhibition, primary screen | actives 0.7% (n = 370,000) | HEK293T NGFI-A luciferase reporter, luminescence | inhibition, % at 8.6 µM | P24468;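 active = inhibition above a per-plate cutoff, mean inhibition of test wells between control levels plus 3 SD, cut at about 38% in these data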;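 note: cells cotransfected with COUP-TFII expression vector driving the NGFI-A reporter; 0% = median of COUP-TF2 test wells and 100% = reporter-only cells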
SRC3 inh: inhibits human SRC3 coactivator | HEK293 GAL4-SRC3 luciferase reporter, luminescence | actives 0.17% (n = 360,000) | inhibition, % at 3.6 µM | Q9Y6Q9;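 active = inhibition above a per-campaign cutoff, the mean of all compounds plus 3 SD, cut at about 60% in these data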;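 note: 0% = DMSO-treated cells and 100% = gossypol-treated cells at 36 µM; higher means less SRC3-driven luciferase light from the GAL4 reporter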
Gal4-VP16 ctr: counter-screen for COUP-TFII antagonists: inhibitors of VP16 | shares compounds with COUP-TFII inh | HEK293 Gal4-VP16 luciferase reporter, luminescence | inhibition, % at 8.5 µM | actives 25% (n = 2,500) | AID 687007; in the data active = inhibition above about 13%
COUP-TFII conf: COUP-TFII (NR2F2) inhibition, confirmation assay; shares compounds with COUP-TFII inh; HEK293 NGFI-A luciferase reporter, luminescence; inhibition, % at 8.5 µM; actives 45% (n = 2,500); AID 687008;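 active = mean inhibition over three repeats above a set limit taken from the earlier primary screen, cut at about 38% in these data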;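 note: 100% = cells given the luciferase reporter alone without the COUP-TF2 vector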
* = called active by the depositor; nt = no result shown. In the library only some 0.81% were active in any assay of this set; here they are far more common.

SMILES	NCOA1 inh	SRC2 inh	LRH-1 inv ag	COUP-TFII inh	SRC3 inh	Gal4-VP16 ctr	COUP-TFII conf
COc1ccc(OCCN2CCN(S(=O)(=O)c3ccccc3C(F)(F)F)CC2)cc1	6.0	-1.9	-7.0	41.0*	3.9	-0.3	9.1
COc1ccc(CN2CCN(C(=O)C3CCC(CNS(=O)(=O)c4ccccc4)CC3)CC2)c(OC)c1OC (stereo not drawn)	-0.9	-4.4	7.9	35.7	-0.2	nt	nt
Cc1ccc(C)c(OCCC(=O)OCC(=O)NCCc2ccc(S(N)(=O)=O)cc2)c1	-5.3	-11.2	2.1	2.3	-7.9	nt	nt
S=C(NCc1ccc(Cl)cc1)NC1CCN(Cc2ccccc2)CC1	-23.5	34.9	15.0	51.7*	23.2	6.3	19.4
COCc1cccc(-c2csc(C(C)(NC(C)=O)c3ccccc3)n2)c1 (stereo not drawn)	5.4	0.2	-5.4	12.6	8.4	nt	nt
Cc1ccc(NCC(=O)Nc2cccc(F)c2)cc1S(=O)(=O)N1CCCCCC1	11.2	37.8	20.3	46.3*	12.6	-4.4	7.4
O=C(CCCN1C(=O)/C(=C/c2ccccc2Cl)SC1=S)NNC(=O)c1ccccc1	36.8	81.0*	37.2	64.3*	40.3	28.3*	38.3*
Cc1cc(NC(=O)Cc2ccccc2)c2ccccc2n1	38.1	33.9	22.4	58.4*	26.8	0.3	39.1*
CN(CCc1ccccc1)C(=O)c1ccc(NC(=O)Cc2ccc(NC(=O)C3CCCN(C(=O)C4CCC4)C3)cc2)cc1 (stereo not drawn)	17.8	18.3	-10.8	27.1	-4.5	nt	nt
CC(=O)Nc1ccc(C(=O)N2CCCCC2c2cc(C(=O)N3CCOCC3)no2)cc1 (stereo not drawn)	1.8	-16.8	16.4	-2.6	3.0	nt	nt
CC(=O)c1ccc(S(=O)(=O)N2CCN(CCOc3ccc(Br)cc3)CC2)cc1	28.3	26.6	35.7	63.0*	20.2	9.3	49.7*
O=C(c1cccs1)C1CCN(c2ncnc3sccc23)CC1	nt	nt	nt	75.8*	nt	11.9	68.5*
O=C1CCCCCN1C(=O)c1ccccc1	-11.6	-0.8	14.5	7.0	-5.9	nt	nt
CCOc1ccc(C(C)=O)cc1CSC(=N)N	-7.3	24.5	-3.6	9.6	0.1	nt	nt
Fc1ccc(N=C2NN=C(c3cc(F)ccc3F)CS2)cc1	-47.6	-32.7	-30.5	-58.8	-46.7	nt	nt
O=C(Nc1ccc(S(=O)(=O)Nc2ccccc2)cc1)c1ccc(CN2CCOCC2)cc1	22.4	27.0	47.8	69.0*	33.2	9.3	24.9
COC1=CC(=O)c2c(ccc3ncnc(N)c23)C1=O	60.0	62.3*	72.5	54.8*	69.2*	62.1*	44.1*
Cc1sc2ncnc(N3CCC(C(=O)NNC(=O)c4ccc(Cl)cc4)CC3)c2c1C	-7.2	26.3	0.1	23.5	-2.3	nt	nt
O=C(CSc1n[nH]c(-c2ccccc2)n1)NCc1cccc(C(=O)O)c1	-13.7	0.5	-4.2	4.0	16.5	nt	nt
C#CC[N+](C)(C)CCCCCCCCCCCC	38.6	31.3	53.1	41.3*	59.4	0.6	29.9
Cc1c(C)c2ccc(OCC(=O)Nc3ccccn3)c(C)c2oc1=O	74.1*	68.7*	76.5*	77.9*	80.8*	82.3*	98.0*
O=C(Nc1ccccc1)c1ccc(CN2CCc3ccccc3C2)cc1	-1.2	-13.0	5.0	34.6	-15.8	nt	nt
Cc1cc(C)c(C)c(S(=O)(=O)N2CCC(C(=O)NCCCN3CCCC3=O)CC2)c1C	-2.8	-12.8	0.5	-9.6	7.7	nt	nt
Cc1cc2nc(C(C)(C)C)c(Cc3ccsc3)n2c(C)c1Br	nt	-3.5	21.6	9.7	nt	nt	nt
COc1ccc(S(=O)(=O)NCc2ccc(C(=O)N3CCc4ccccc4C3)cc2)cc1	-2.3	10.4	23.4	16.6	12.7	nt	nt
SMILES	NCOA1 inh	SRC2 inh	LRH-1 inv ag	COUP-TFII inh	SRC3 inh	Gal4-VP16 ctr	COUP-TFII conf
c1nc(N2CCOCC2)c2c3c(sc2n1)CCCC3	13.2	12.2	6.0	-4.0	22.7	nt	nt
CCOC(=O)c1c(C)[nH]c(C(=O)OCC(=O)Nc2sccc2C(N)=O)c1C	62.1*	21.0	-1.3	52.2*	31.3	-34.5	44.9*
COC(=O)c1ccccc1NC(=O)CSc1n[nH]c(-c2ccco2)n1	8.6	-12.1	7.8	13.4	-6.0	nt	nt
O=C(CCCN1C(=O)/C(=C/c2ccccc2Cl)SC1=S)NNC(=O)c1cccnc1	18.4	79.5*	20.3	54.4*	17.7	2.6	16.1
O=C(c1ccco1)N1CCN=C1SCc1ccc(F)cc1	-0.3	-2.4	7.2	57.6*	12.3	-4.6	0.6
CCOC(=O)c1ccc(-c2csc(NC(=O)CN3CCC(C)CC3)n2)cc1	-10.5	-16.9	14.8	-9.2	6.8	nt	nt
CCn1cc(C(=O)NC2CCCc3c2cnn3-c2cccc(C)c2C)cn1 (stereo not drawn)	-25.6	12.6	-1.4	63.5*	-111.1	-4.1	50.0*
CC(C)(C)c1ccc(C(=O)N2CCCCCC2=O)cc1	43.9	86.9*	57.3	85.8*	50.8	80.6*	76.4*
Cc1ccc(NC(=O)CCC(=O)NNC(=O)NC2CCCCC2)c(C)c1	-26.4	1.2	-7.5	8.4	0.1	nt	nt
Cc1cc(C(=O)NC2CCCc3c2cnn3-c2ccc(C(C)(C)C)cc2)nn1C (stereo not drawn)	2.1	12.3	20.3	64.0*	32.5	3.4	70.7*
Brc1ccc([C@H]2CN3CCSC3=N2)cc1	-5.8	-20.8	-6.3	3.4	4.5	nt	nt
COc1ccc2c(c1)C(CC(C)=O)N(c1ccc(-c3cccs3)cc1)C(c1ccsc1)=C2 (stereo not drawn)	nt	0.7	38.1	46.7*	nt	-14.4	-1.8
COC(=O)CN1CCN(C(=O)c2nocc2C)CC1	nt	-8.7	nt	-0.6	nt	nt	nt
O=C(CSc1nnc(Cn2nnc3ccccc32)o1)Nc1cccc(Cl)c1	-5.3	12.4	5.5	-1.9	-4.9	nt	nt
Cn1c(SCC(=O)Nc2ccc3cn[nH]c3c2)nnc1-c1cccs1	-15.8	14.6	12.5	6.2	-8.2	nt	nt
O=S1(=O)N[C@H](Cc2ccccc2)COc2cc(Br)ccc21	nt	-24.6	nt	-3.5	nt	nt	nt
Cc1cccc(C(=O)OC(C)CN2C(C)CCCC2C)c1 (stereo not drawn)	4.6	1.8	16.8	14.1	-1.5	nt	nt
O=C(O)c1c(Cl)cccc1Cl	-5.0	-11.5	-14.6	0.1	-16.4	nt	nt
COc1cccc2c1C(=O)C=C(C)C2=O	-1.2	-8.9	21.3	2.7	8.6	nt	nt
O=C(Nc1cccnc1)c1ccc(CN2CCc3ccccc3C2)cc1	1.6	25.2	7.8	42.1*	-19.6	-13.9	9.9
O=CC1=C(c2ccccc2)Oc2ccccc2O1	-13.0	32.5	-5.4	-6.8	-5.6	nt	nt

Screening data (PubChem)
